We go through 36 molecules from PubChem BioAssay.

Molecules are shown by their SMILES.

One assay in a line: probe aDKK1 binding to arrayed compounds – biochemical, biotinylated probe, 635/667 nm fluorescence, primary screen (AID 1099).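 Note: score merges 667nm spot fluorescence with signal to noise across triplicate slides; reference of the scale not given here.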 Particulars: small-molecule microarray, higher = more signal.
Consider `COc1ccc([Si](C)(C)[C@H]2[C@H](CC(=O)N3Cc4ccccc4C[C@H]3CO)O[C@@]3(C(=O)N(C)c4ccccc43)[C@@H]2C)cc1`, for which the composite z-score is -0.127.

`C=CCC(OC(C)=O)[C@@H]1[C@@H](N(Cc2cc3ccccc3o2)C(=O)c2cccc3ccccc23)c2cc(OCCCO)ccc2N1C(=O)c1ccc2ccccc2n1` (some centres not stated) registered a composite z-score of 0.749.

Turning to `CCOC(=O)C[C@H]1[C@H](OC(=O)c2ccccc2-c2ccccc2)[C@@H](NC(=O)C2CCCCC2)c2cc(OCCCO)ccc2N1C(=O)c1ccc2ccccc2n1`, the composite z-score was -0.0483.

Turning to `O=C1C2C=CC(C(O)C3CCCCC3)N(n3cnnc3)C2C(=O)N1Cc1ccccc1` (configuration not stated), the composite z-score came to 0.224.

Molecule `C=CCOC(=O)[C@@H]1[C@H]2C(=O)O[C@H](c3ccccc3)[C@H](c3ccccc3)N2[C@H](c2ccc(OCCOC(=O)[C@H]3C[C@H]4C(=O)N[C@@H](CCCCN(C)C)C(=O)N4[C@H]3c3ccc(O)cc3)cc2)[C@@]12C(=O)Nc1ccc(I)cc12` registered a composite z-score of 0.0904.

For `O=C1C[C@]2(c3ccc([N+](=O)[O-])cc3)C(=O)N(C3CC3)c3cc(CO)ccc3[C@H]2N1C1CCCCC1`, the composite z-score is -0.0619.

Turning to `CN(C)CCCNC(=O)[C@@]1(Cc2ccccc2I)c2ccccc2C(=O)N(C2CCCCC2)[C@H]1c1ccc(CO)cc1`, the composite z-score is 1.13.

`C=CCC(OC(C)=O)[C@@H]1[C@@H](N(Cc2cccc3ccccc23)C(=O)c2ccc(-c3ccccc3)cc2)c2cc(OCCCO)ccc2N1C(=O)Cc1ccc2ccccc2c1` (some centres not stated) showed a composite z-score of -0.0459.

Take `COc1cc(C(O)C2C=CC3C(=O)N(c4ccccc4)C(=O)C3N2Nc2ccccc2F)cc(OC)c1OC` (configuration not stated): the composite z-score was 0.521.

Consider `C=CCN1C(=O)[C@@]2(O[C@@H](CCn3cc([C@H](O)c4ccccc4)nn3)[C@H]([Si](C)(C)c3ccc(OC)cc3)[C@H]2C)c2cc(N3C(=O)c4cccc5cccc3c45)ccc21`, for which the composite z-score was -0.236.

On to `COC(=O)[C@H](Cc1ccc(O)cc1)N[C@@H](/C=C/C1CC1)[C@H](O)Cc1ccccc1`, for which the composite z-score is -0.29.

In turn, `COc1ccc([Si](C)(C)[C@@H]2[C@@H](CC(=O)N3CCC[C@H]3CO)O[C@]3(C(=O)N(Cc4cccc(N5CCCCC5=O)c4)c4ccccc43)[C@H]2C)cc1` yielded a composite z-score of -0.246.

The molecule `O=C1C[C@@](C(=O)O)(c2ccc([N+](=O)[O-])cc2)[C@@H](c2ccc(CO)cc2)N1C1CCCCC1` registered a composite z-score of 0.366.

Regarding `CCOC(=O)c1cn(C[C@H](Cc2ccccc2)NC(=O)N[C@H](CO)CCc2oc(C(C)=O)c(C(=O)OC)c2C(=O)OC)nn1`, the composite z-score worked out at 0.0549.

As for `NCCCCCCNC(=O)[C@@H]1C[C@@H]2C(=O)N3CCC[C@H]3C(=O)N2[C@@H]1c1cccc(OCCO)c1`, the composite z-score was 0.0549.

In turn, `COCCOC(=O)N1C(=O)[C@@]2(c3cc(C#CCCO)ccc31)[C@H](C(N)=O)[C@H]1C(=O)O[C@H](c3ccccc3)[C@H](c3ccccc3)N1[C@@H]2c1ccccc1OCCO` showed a composite z-score of 0.7.

The nature of a further assay: probe aCHRDL2 binding to arrayed compounds – biochemical, biotinylated probe, 635/667 nm fluorescence, primary screen (AID 1100). To be noted: small-molecule microarray, higher = more signal.
Take `CC(C)(C)N1CC=CC23O[C@@H]4/C=C\CCCOC(=O)C4[C@H]2C(=O)N(CCCO)[C@@H]3C1=O` (some centres not stated): the composite z-score was -0.006.

For `Cc1ccc(S[C@]2(C(=O)NCCCN(C)C)CC(=O)N(C3Cc4ccccc4C3)[C@@H]2c2ccc(CO)cc2I)cc1`, the composite z-score came out at 0.932.

As to `CCOc1cc(C(O)C2C=CC3C(=O)N(c4ccccc4)C(=O)C3N2Nc2ccccc2F)ccc1O` (configuration not stated), the composite z-score is 0.762.

The molecule `Cc1ccc(F)cc1S(=O)(=O)N[C@H]1CCN(Cc2ccc(OC(C)C)cc2)C1` had a composite z-score of -0.747.

`COC(=O)C(CC#Cc1ccc2c(c1)[C@]1(C(=O)N2)[C@H](c2ccc(OCCO)cc2)N2[C@H](c3ccccc3)[C@H](c3ccccc3)OC(=O)[C@H]2[C@@H]1C(=O)N1CCCCCCC1)C(=O)OC` returned a composite z-score of 1.3.

Molecule `[N-]=[N+]=Nc1ccccc1C[C@]1(C(=O)N2CCOCC2)N=C(c2ccc(OCCCO)cc2)O[C@H]1c1ccccc1N=[N+]=[N-]` came in with a composite z-score of 0.915.

`O=C(NC1CC1)[C@@H]1c2ccccc2C(=O)N(Cc2ccc(OC(F)(F)F)cc2)[C@H]1c1ccc(CO)cc1` had a composite z-score of 0.111.

With `CN(C)CCCC[C@@H]1NC(=O)[C@H]2C[C@@H](C(=O)O)[C@@H](c3ccc(O)cc3)N2C1=O`, the composite z-score was 1.64.

`CO[C@H]1O[C@H](CO)[C@@H](OC(=O)Nc2ccccc2)[C@H](OC(=O)Nc2ccccc2)[C@H]1OC(=O)Nc1ccccc1` returned a composite z-score of -0.0165.

As to `[N-]=[N+]=NCc1ccccc1[C@@H]1OC(c2ccc(OCCCO)cc2)=N[C@]1(Cc1ccccc1N=[N+]=[N-])C(=O)O`, the composite z-score is 1.11.

`CC(C)=CCCC(C)=CC(O)C1C=CC2C(=O)NC(=O)C2N1Nc1ccc(Cl)cc1Cl` (configuration not stated): the composite z-score worked out at 0.992.

`CC(C)C(=C=CC[C@H](O)c1ccccc1OCCO)C[C@H](O)c1cc(Cl)cc(Cl)c1O` showed a composite z-score of -0.13.

As to `COc1ccc(C(=O)Nc2ccc3c(c2)[C@@]2(O[C@H](CCO)[C@@H]([Si](C)(C)c4ccc(OC)cc4)[C@@H]2C)C(=O)N3Cc2ccccc2)cc1`, the composite z-score is 0.546.

Take `CC(C)(C)OC(=O)CC[C@@]1(C(=O)NCCN2CCOCC2)N=C(c2ccc(OCCCO)cc2)O[C@@H]1c1ccccc1CN=[N+]=[N-]`: the composite z-score stood at 0.454.

With `CC(C)C(CO)N1C(=O)[C@@H]2C3C(=O)OCCC/C=C\[C@H]3OC23C=CCN(Cc2ccccc2)C(=O)[C@@H]13` (some centres not stated), the composite z-score was determined as 0.554.

On to `COC(=O)C(CC#Cc1ccc2c(c1)[C@]1(C(=O)N2)[C@H](C(=O)N2CCc3cc(OC)c(OC)cc3C2)[C@H]2C(=O)O[C@H](c3ccccc3)[C@H](c3ccccc3)N2[C@@H]1c1ccccc1OCCO)C(=O)OC`, for which the composite z-score worked out at 0.623.

In turn, `CC(C)=CCCC=C(C)C(O)C1C=CC2C(=O)N(c3ccccc3)C(=O)C2N1Nc1ccc(C#N)cc1` (configuration not stated) registered a composite z-score of 0.722.

`C=CCC(OC(C)=O)[C@@H]1[C@@H](N(Cc2cccc3ccccc23)C(=O)Cc2ccc(OC)cc2)c2cc(OCCCO)ccc2N1C(=O)Cc1ccc2ccccc2c1` (some centres not stated) had a composite z-score of 0.087.

Consider `CN1C(=O)C2C=CC(C(O)c3ccc(-c4ccccc4)s3)N(NC(=O)OC(C)(C)C)C2C1=O` (configuration not stated), for which the composite z-score is 1.04.

Regarding `COC(=O)[C@@]1(Cc2ccccc2)N=C(c2ccc(OCCCO)cc2)O[C@H]1c1ccccc1CN=[N+]=[N-]`, the composite z-score came to 0.652.

On to `COc1ccc([Si](C)(C)[C@H]2[C@H](CC(=O)N3Cc4ccccc4C[C@H]3CO)O[C@@]3(C(=O)N(C)c4ccccc43)[C@@H]2C)cc1`, for which the composite z-score was -0.431.

Molecule `C=CCC(OC(C)=O)[C@@H]1[C@@H](N(Cc2cc3ccccc3o2)C(=O)c2cccc3ccccc23)c2cc(OCCCO)ccc2N1C(=O)c1ccc2ccccc2n1` (some centres not stated) returned a composite z-score of 0.317.

The molecule `CCOC(=O)C[C@H]1[C@H](OC(=O)c2ccccc2-c2ccccc2)[C@@H](NC(=O)C2CCCCC2)c2cc(OCCCO)ccc2N1C(=O)c1ccc2ccccc2n1` displayed a composite z-score of -0.334.

Molecule `O=C1C2C=CC(C(O)C3CCCCC3)N(n3cnnc3)C2C(=O)N1Cc1ccccc1` (configuration not stated) displayed a composite z-score of 0.623.

`C=CCOC(=O)[C@@H]1[C@H]2C(=O)O[C@H](c3ccccc3)[C@H](c3ccccc3)N2[C@H](c2ccc(OCCOC(=O)[C@H]3C[C@H]4C(=O)N[C@@H](CCCCN(C)C)C(=O)N4[C@H]3c3ccc(O)cc3)cc2)[C@@]12C(=O)Nc1ccc(I)cc12` returned a composite z-score of -0.13.

Molecule `O=C1C[C@]2(c3ccc([N+](=O)[O-])cc3)C(=O)N(C3CC3)c3cc(CO)ccc3[C@H]2N1C1CCCCC1` displayed a composite z-score of 0.305.

On to `CN(C)CCCNC(=O)[C@@]1(Cc2ccccc2I)c2ccccc2C(=O)N(C2CCCCC2)[C@H]1c1ccc(CO)cc1`, for which the composite z-score is 0.532.

The molecule `C=CCC(OC(C)=O)[C@@H]1[C@@H](N(Cc2cccc3ccccc23)C(=O)c2ccc(-c3ccccc3)cc2)c2cc(OCCCO)ccc2N1C(=O)Cc1ccc2ccccc2c1` (some centres not stated) showed a composite z-score of 0.428.

For the molecule `COc1cc(C(O)C2C=CC3C(=O)N(c4ccccc4)C(=O)C3N2Nc2ccccc2F)cc(OC)c1OC` (configuration not stated), the composite z-score was found to be 0.55.

As to `C=CCN1C(=O)[C@@]2(O[C@@H](CCn3cc([C@H](O)c4ccccc4)nn3)[C@H]([Si](C)(C)c3ccc(OC)cc3)[C@H]2C)c2cc(N3C(=O)c4cccc5cccc3c45)ccc21`, the composite z-score worked out at 0.401.

Molecule `COC(=O)[C@H](Cc1ccc(O)cc1)N[C@@H](/C=C/C1CC1)[C@H](O)Cc1ccccc1` came in with a composite z-score of -0.33.

`COc1ccc([Si](C)(C)[C@@H]2[C@@H](CC(=O)N3CCC[C@H]3CO)O[C@]3(C(=O)N(Cc4cccc(N5CCCCC5=O)c4)c4ccccc43)[C@H]2C)cc1` returned a composite z-score of -0.115.

`O=C1C[C@@](C(=O)O)(c2ccc([N+](=O)[O-])cc2)[C@@H](c2ccc(CO)cc2)N1C1CCCCC1` had a composite z-score of 0.495.

As to `CCOC(=O)c1cn(C[C@H](Cc2ccccc2)NC(=O)N[C@H](CO)CCc2oc(C(C)=O)c(C(=O)OC)c2C(=O)OC)nn1`, the composite z-score is -0.398.

In turn, `NCCCCCCNC(=O)[C@@H]1C[C@@H]2C(=O)N3CCC[C@H]3C(=O)N2[C@@H]1c1cccc(OCCO)c1` had a composite z-score of 0.798.

On to `COCCOC(=O)N1C(=O)[C@@]2(c3cc(C#CCCO)ccc31)[C@H](C(N)=O)[C@H]1C(=O)O[C@H](c3ccccc3)[C@H](c3ccccc3)N1[C@@H]2c1ccccc1OCCO`, for which the composite z-score was found to be 0.694.
